Source: PubChem BioAssay
An excerpt weighted towards active compounds, which were near 1.5% of everything screened.
NOD2 RIPK2 PPI = inhibitors of human NOD2-RIPK2 interaction | O43353 | hit rate 0.38% among 360,000 | CHO BLA complementation NOD2-RIPK2, CCF4 ratio | inhibition, % at 4.98 µM; in the data active means inhibition above about 21%;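 further: 0% = vehicle only and 100% = reference blocker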
TLR9-MyD88 block = inhibitors of human TLR9-MyD88 binding; CHO BLA complementation TLR9-MyD88, CCF4 FRET ratio; inhibition, % at 4.98 µM; hit rate 0.21% among 340,000;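 active means inhibition above the mean over all tested compounds plus 3 SD, cut at about 21% in these data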;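 further: 0% = DMSO only wells and 100% = clavulanate BLA inhibitor control wells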
TLR4-MyD88 BLA = inhibitors of human TLR4-MyD88 binding; HeLa CL3-4 TLR4/MyD88 BLA complementation, FRET ratio; hit rate 0.18% among 200,000; inhibition, % at 8.4 µM; O00206+Q99836; in the data active means inhibition above about 25%;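 further: 0% = vehicle and 100% = reference inhibitor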
Myeloid diff MLP = myeloid differentiation induction; ER-HoxA9 myeloid progenitors, lysozyme-GFP differentiation, flow cytometry; calls only at 10 µM; hit rate 1% among 360,000; AID 624256;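 active means normalized GFP-positive differentiation at or above the plate's own cutoff, the solvent-only control mean plus 3 SD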;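 further: cells exposed to compound for four days before flow analysis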
Starred values were filed as active, the others as inactive; i = inactive; · = no result given; + = active, no number.

SMILES | NOD2 RIPK2 PPI | TLR9-MyD88 block | TLR4-MyD88 BLA | Myeloid diff MLP
CCC(C)(C(=O)NC1CCCC1)N(Cc1ccco1)C(=O)c1ccccn1 (stereo not given) | -8.5 | 1.4 | -3.0 | i
Cc1cnc(-c2nc3ccccc3n2C(C(=O)NC(C)(C)C)c2ccccc2)cn1 (stereo not given) | -13.6 | · | · | i
CCC(CC)=NNc1cccc([N+](=O)[O-])c1 | 5.5 | -0.5 | 0.5 | i
O=C(Nc1cc(S(=O)(=O)Nc2ccccc2Cl)ccc1O)c1sc2cc(Cl)ccc2c1Cl | -3.8 | -8.7 | 4.6 | +
O=[N+]([O-])c1ccc(/C=C/C2=NN(c3ccccc3)C(c3ccco3)C2)cc1 (stereo not given) | 4.3 | 10.7 | 17.4 | +
CC(C)CC(N)c1csc(NC(=O)c2cc(C(C)(C)C)nn2Cc2ccccc2)n1 (stereo not given) | 18.4 | · | · | i
CCN(Cc1ccccc1)C(=O)c1cccc(S(=O)(=O)N2CCN(c3ccccc3)CC2)c1 | -7.2 | 4.1 | · | +
O=C(/C=C/c1ccc(F)cc1)N1CC[C@@]2(O)CCCC[C@H]2C1 | 3.1 | -5.7 | · | +
CC1(C(=O)NS(=O)(=O)c2ccc(Br)cc2)CCN1C(=O)Cc1ccsc1 (stereo not given) | 4.4 | · | · | i
CCOc1[nH]n(-c2ccc(Cl)cc2)c(=O)c1C=Nc1ccc(OC)cc1 | -4.7 | 1.8 | -2.8 | +
CC(C)CCn1c(CN2CCN(c3cccc(Cl)c3)CC2)nc2c1c(=O)n(C)c(=O)n2C | -9.6 | -5.7 | · | +
Nc1c(C(=O)NCc2ccccc2)c2nc3ccccc3nc2n1-c1ccc2c(c1)OCO2 | 4.8 | -6.3 | -43.0 | +
CCn1c(Cc2cccs2)nnc1SCC(=O)NC1CC1 | -3.6 | -4.2 | · | +
CN1CCc2c(sc3c2C(=O)NC(c2ccc(-c4ccc(Cl)cc4)o2)N3)C1 (stereo not given) | -11.9 | · | · | +
CCOC(=O)C1=C(c2ccccc2)N(C)C(=O)NC1c1ccc(OC(F)F)c(OC)c1 (stereo not given) | 5.7 | -5.7 | -2.1 | +
COc1cc(/C=c2\sc3n(c2=O)C(c2ccccc2)C(c2ccccc2)=NN=3)ccc1O (stereo not given) | -2.6 | 4.6 | 7.3 | +
CC(C)NC(=O)C1(C)CCCN1C(=O)c1ccc2c(c1)C(C)(C)CCC2(C)C (stereo not given) | -2.3 | · | · | i
CCCCn1c(N)c(N(CCOC)C(=O)CSc2n[nH]c(-c3ccc(OC)cc3)n2)c(=O)[nH]c1=O | -4.8 | -47.3 | · | i
CSc1ccc(OC2(C)CCN(Cc3ccc(OC(F)(F)F)cc3)C2)cc1 (stereo not given) | 0.7 | · | · | i
CCc1nc2c(OCCn3cccc3)cccn2c1N(C)C(=O)C1CC1 | 6.0 | · | · | i
O=C(Cc1ccc([N+](=O)[O-])cc1)c1ccccc1 | -5.5 | -3.6 | · | +
c1ccc(NC2=Nc3ccccc3CS2)cc1 | 3.1 | -4.9 | -8.4 | +
O=C1Cc2ccccc2C(=O)N1Nc1ccccc1 | 9.4 | 4.4 | · | i
Nc1cc2c3c(cccc3c1)C(=O)N(CCN1CCCC1)C2=O | -4.1 | 3.6 | · | +
S=c1nc(Cc2ccccc2)[nH]c2ccccc12 | -8.2 | 1.5 | · | +
SMILES | NOD2 RIPK2 PPI | TLR9-MyD88 block | TLR4-MyD88 BLA | Myeloid diff MLP
COc1ccc(C(C)NCCC(c2ccc(OC(C)C)cc2)c2ccccc2OC)cc1 (stereo not given) | 19.3 | 3.2 | · | +
O=c1cc(-c2ccccc2Cl)oc2cc(O)cc(O)c12 | -10.2 | 8.5 | 10.3 | i
COc1ccc(OC)c(-c2cc(C(=O)Nc3c(C)nn(Cc4ccccc4C)c3C)no2)c1 | -1.2 | -0.2 | 1.9 | +
COc1ccc2[nH]c(=O)c(CN(C(=O)C(C)C)c3ccccc3OC)cc2c1 | 0.6 | -2.4 | · | +
Nc1c(C(=O)OCC2CCCO2)c2nc3ccccc3nc2n1C1CCCC1 (stereo not given) | 4.1 | 2.0 | 4.0 | i
Cc1ccc(-c2nsc(SCC(=O)NCC3CCCO3)n2)cc1 (stereo not given) | -8.6 | -2.6 | -9.6 | i
CCc1ccc(Nc2n[n+](-c3ccccc3)c(-c3ccc(OCc4ccccc4)cc3)s2)cc1 | -0.5 | -7.8 | · | i
COc1ccc(OC)c(CN2C(=O)c3ccccc3C2c2nnnn2Cc2ccccc2)c1 (stereo not given) | 1.3 | · | · | i
CN(CC(=O)Nc1ccc(Cl)cc1)Cc1cc(=O)n2ccsc2n1 | -5.4 | 7.5 | -21.6 | i
